From PubChem BioAssay (NCI)
About 79,000 compounds went through this panel and 15% of them were active in at least one assay; those are over-represented in the sample as a whole. Unmarked numbers belong to inactive results. The source made the active and inactive calls. No stated cut-off is given here; in the data, active means growth inhibition above about 70%; inactive means the rest.

Experiment: NCI Yeast Anticancer Drug Screen. Data for the rad14 strain (AID 159);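 further: 0% = growth of vehicle-treated control cultures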
Conditions: S. cerevisiae rad14 strain growth inhibition, hits give high values
Protocol: Growth inhibition of yeast strains with defined genetic alterations is measured as a screen for potential anti-cancer activity. Selected strains with alterations in DNA damage repair or cell cycle control were exposed to compounds and growth inhibition was measured relative to vehicle treated controls. The strain used in this assay is rad14

Row | Structure (SMILES) | growth inhibition (at 1.2 µM) | growth inhibition (at 3.7 µM) | growth inhibition (at 11.0 µM) | growth inhibition (at 33.0 µM) | growth inhibition (at 100.0 µM)
1 | Oc1ccccc1N=Cc1ccc(Cl)cc1 | 5% | 5% | 11% | 20% | 34%
2 | O=C1C=CC(=O)N1c1ccc2c(c1)OCO2 | 21% | 99% (active) | 100% (active) | 100% (active) | 100% (active)
3 | Cc1cc(C)c(N2C(=O)CC(Sc3ccccc3N)C2=O)c(C)c1 (stereo not given) | -59% | -53% | -53% | -56% | -45%
4 | CC(=O)C1=C(C)O/C(=C/c2cccc(Cl)c2)C1=O | 7% | 0% | 6% | 10% | 28%
5 | c1ccc2c(c1)ccc1c3ccncc3ccc21 | 9% | 15% | 90% (active) | 99% (active) | 96% (active)
6 | COCCCN(Cc1cc(OC)c(OC)c(OC)c1)C(=S)Nc1cccc(Cl)c1 | -28% | -7% | -32% | -32% | 15%
7 | CSc1s[s+]c(SC)c1-c1ccccc1 | -31% | -23% | -21% | 21% | 59%
8 | CCOC(=O)C1=C(C)NC(C)=C(C(=O)OCC)C1c1ccccc1Cl | -4% | -10% | 10% | 53% | 93% (active)
